Measured values reported in PubChem BioAssay (NCATS).
Records with an inconclusive call do not appear. The source made the active and inactive calls. Calls follow the shape of the dose curve; as a rule, active = well fitted curve in the direction sought with a large enough effect; inconclusive = small, poorly fitted or top-dose-only effect, or another doubt; inactive = no such curve, though single readings can be large; an effect the other way counts as inactive or inconclusive.

Tests used:
[1] = tested on: MKL-1; test: qHTS assay to identify novel small-molecules to repurpose for Merkel cell carcinoma treatment (AID 1296009); conditions: MCC and control cell lines, CellTiter-Glo viability, 72 h; series mostly up to 46 µM; also: nearly all actives have a fitted effect of over 60% in size
Summary of the method: (§1)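 After compound transfer in DMSO, plates were kept 72 hr at 37 degree celsius. Luminescent ATP signal from CellTiter-Glo served as viability measure, normalized against DMSO and no-cell controls.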

[2] = tested on: UISO; test: as above; conditions: MCC and control cell lines, CellTiter-Glo viability, 72 h; series mostly up to 46 µM
Summary of the method: as §1

[3] = tested on: WaGa; test: as above; conditions: MCC and control cell lines, CellTiter-Glo viability, 72 h; series mostly up to 46 µM
Summary of the method: as §1

[4] = tested on: C33A; test: Primary qHTS to identify gynecologic anti-cancer compounds using libraries of approved drugs and bioactive compounds (AID 1345084); conditions: Gynecologic cancer cell panel viability, ATPlite luminescence, 48 h; series mostly up to 57.5 µM; also: nearly all actives have a fitted effect of over 55% in size
Summary of the method: (§2)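 Cell viability after 48 h drug treatment, ATPlite luminescence readout; five doses.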

[5] = tested on: CAOV3; test: as above; conditions: Gynecologic cancer cell panel viability, ATPlite luminescence, 48 h; series mostly up to 57.5 µM
Summary of the method: as §2

[6] = tested on: CASKI; test: as above; conditions: Gynecologic cancer cell panel viability, ATPlite luminescence, 48 h; series mostly up to 57.5 µM
Summary of the method: as §2

[7] = tested on: Es-2; test: as above; conditions: Gynecologic cancer cell panel viability, ATPlite luminescence, 48 h; series mostly up to 57.5 µM
Summary of the method: as §2

[8] = tested on: HeLa; test: as above; conditions: Gynecologic cancer cell panel viability, ATPlite luminescence, 48 h; series mostly up to 57.5 µM
Summary of the method: as §2

[9] = tested on: MKL-2; test: qHTS assay to identify novel small-molecules to repurpose for Merkel cell carcinoma treatment (AID 1296009); conditions: MCC and control cell lines, CellTiter-Glo viability, 72 h; series mostly up to 46 µM; also: nearly all actives have a fitted effect of over 60% in size
Summary of the method: as §1

[10] = tested on: NIH3T3; test: as above; conditions: MCC and control cell lines, CellTiter-Glo viability, 72 h; at 44.8 µM (top of the series) unless noted
Summary of the method: as §1
% is scaled to controls: 0 for no effect and ±100 for the full control effect; potency is read from the fitted curve at half-maximal effect.

CC(C)(C)CC(=O)OCC(=O)[C@@]1(O)CC[C@H]2[C@@H]3CCC4=CC(=O)C=C[C@]4(C)[C@H]3[C@@H](O)C[C@@]21C
inactive: Potency [1] | Potency [2] | Potency [3] | Potency [4] | Potency [5] | Potency [6] | Potency [7] | Potency [8]

CC(=O)OC/C=C(C)/C=C/C=C(C)/C=C/C1=C(C)CCCC1(C)C
inactive: Potency [2] | Potency [4] | Potency [5] | Potency [6] | Potency [7] | Potency [8]
active: Potency [9] 3.76 µM

CC(COc1ccccc1)NN (configuration not stated)
inactive: Potency [4] | Potency [5] | Potency [6] | Potency [7] | Potency [8]

COC(=O)C1=CO[C@@H](O)[C@@H]2C(CO)=CC[C@H]12
inactive: Potency [4] | Potency [6] | Potency [7] | Potency [8]

CN(C)[C@@H]1C(=O)C(C(N)=O)=C(O)[C@@]2(O)C(=O)C3=C(O)c4c(O)cccc4C[C@H]3C[C@@H]12
inactive: Potency [4] | Potency [5] | Potency [6] | Potency [7] | Potency [8]

Clc1ccc2c(c1)N=C(N1CCNCC1)c1ccccc1N2
inactive: Potency [4] | Potency [5] | Potency [6] | Potency [7] | Potency [8]

N[C@@H](Cn1ccc(=O)c(O)c1)C(=O)O
inactive: activity change, negative = cytotoxicity [4] 19.3% [at 6.55 µM] | activity change, negative = cytotoxicity [5] 11.6% [at 6.55 µM] | activity change, negative = cytotoxicity [6] 1.33% [at 6.55 µM] | activity change, negative = cytotoxicity [7] 4.8% [at 6.55 µM] | activity change, negative = cytotoxicity [8] -0.102% [at 6.55 µM]

CN1CC[C@H](c2c(O)cc(O)c3c(=O)cc(-c4ccccc4Cl)oc23)[C@H](O)C1
active: Potency [2] 0.473 µM | Potency [4] 1.26 µM | Potency [6] 0.708 µM | Potency [7] 0.708 µM | Potency [8] 0.794 µM

CC(NN)c1ccccc1 (configuration not stated)
inactive: Potency [4] | Potency [5] | Potency [6] | Potency [7] | Potency [8]

O=[N+]([O-])c1ccc(-c2nc(-c3ccc(F)cc3)c(-c3ccncc3)[nH]2)cc1
inactive: Potency [4] | Potency [5] | Potency [6] | Potency [7] | Potency [8]

O=C1[C@@H]2[C@H]3CC[C@H](C3)[C@@H]2C(=O)N1CCCCN1CCN(c2ncccn2)CC1
inactive: Potency [4] | Potency [5] | Potency [6] | Potency [7] | Potency [8]

O=C1NC(=O)/C(=C/c2ccc3c(c2)OC(F)(F)O3)S1
inactive: Potency [4] | Potency [5] | Potency [6]

COc1ccccc1N1CCN(CCN2C(=O)CC3(CCCC3)CC2=O)CC1
inactive: outcome [10] | Potency [4] | Potency [5] | Potency [6] | Potency [7] | Potency [8]

CN(C)c1cc2c(Nc3ccc4c(cnn4Cc4ccccc4)c3)ncnc2cn1
inactive: Potency [4] | Potency [5] | Potency [6] | Potency [7] | Potency [8]

O=C(c1ccccc1)c1ccccc1
inactive: Potency [4] | Potency [5] | Potency [6] | Potency [7] | Potency [8]

C[C@H](N)C(=O)N[C@@H](C)C(=O)NC1[C@H]2CN(c3nc4c(cc3F)c(=O)c(C(=O)O)cn4-c3ccc(F)cc3F)C[C@@H]12 (some centres not stated)
inactive: Potency [4] | Potency [5] | Potency [6] | Potency [7] | Potency [8]

CCCC(=O)O[C@]1(C(=O)CCl)[C@@H](C)C[C@H]2[C@@H]3CCC4=CC(=O)C=C[C@]4(C)[C@@]3(F)C(=O)C[C@@]21C
inactive: Potency [4] | Potency [6] | Potency [7] | Potency [8]

N#C/C(=C1/SC[C@@H](c2ccc(Cl)cc2Cl)S1)n1ccnc1
inactive: Potency [4] | Potency [5] | Potency [6] | Potency [7] | Potency [8]

CCCCCOc1ccccc1/C(=C\SC)n1ccnc1
inactive: Potency [4] | Potency [5] | Potency [6] | Potency [7]
active: Potency [2] 18.8 µM

O=C1NC(c2cccc([N+](=O)[O-])c2)=CCN1c1ccccc1O
inactive: Potency [4] | Potency [7] | Potency [8]

O=C1CC[C@H](C(=O)N2CCCCC2)N1
inactive: Potency [4] | Potency [5] | Potency [6] | Potency [7] | Potency [8]

Cc1cc(OCCOCC[N+](C)(C)Cc2ccccc2)ccc1C(C)(C)CC(C)(C)C
active: Potency [2] 4.22 µM
inactive: Potency [7] | Potency [8]

O=C(OCC(O)CO)c1ccccc1Nc1ccnc2c(C(F)(F)F)cccc12 (configuration not stated)
inactive: Potency [2] | Potency [3] | Potency [4] | Potency [6] | Potency [7] | Potency [8]

CC1CCCCN1CCCOC(=O)c1ccc(OC2CCCCC2)cc1 (configuration not stated)
inactive: Potency [2] | Potency [4] | Potency [5] | Potency [6] | Potency [7] | Potency [8]

CO/N=C(/C(=O)N[C@@H]1C(=O)N2C(C(=O)[O-])=C(C[n+]3ccn4ncccc43)CS[C@H]12)c1nsc(N)n1
inactive: Potency [4] | Potency [5] | Potency [6] | Potency [7] | Potency [8]

CC[N+]1(CC)CCC(=C(c2ccccc2)c2ccccc2)C1C (configuration not stated)
inactive: Potency [4] | Potency [5] | Potency [6] | Potency [7] | Potency [8]

Cc1nn(-c2ccccc2)c(C)c1/C=N/N1CCN(Cc2ccccc2)CC1
inactive: Potency [4] | Potency [5] | Potency [6] | Potency [7] | Potency [8]

COC(=O)[C@H]1[C@H]2C[C@@H]3c4[nH]c5cc(OC)ccc5c4CCN3C[C@H]2C[C@@H](OC(=O)/C=C/c2ccc(O)c(OC)c2)[C@@H]1OC
inactive: Potency [4] | Potency [6] | Potency [7] | Potency [8]

C[C@@H](O[C@H]1OCCN(Cc2n[nH]c(=O)[nH]2)[C@H]1c1ccc(F)cc1)c1cc(C(F)(F)F)cc(C(F)(F)F)c1
inactive: Potency [4] | Potency [5] | Potency [6] | Potency [7]

Brc1ccc([C@H]2CN3CCSC3=N2)cc1
inactive: outcome [10] | Potency [4] | Potency [5] | Potency [6] | Potency [7] | Potency [8]

CN1CCCN(C(c2ccccc2)c2ccc(Cl)cc2)CC1 (configuration not stated)
inactive: Potency [4] | Potency [5] | Potency [7] | Potency [8]

CC(C(O)c1ccccc1)N(C)CCOC(c1ccccc1)c1ccccc1 (configuration not stated)
inactive: Potency [7] | Potency [8]

Nc1ccc(O)cc1
inactive: Potency [4] | Potency [6] | Potency [7]

COc1c(N2C[C@@H]3CCCN[C@@H]3C2)c(F)cc2c(=O)c(C(=O)O)cn(C3CC3)c12
inactive: Potency [4] | Potency [5] | Potency [6] | Potency [7] | Potency [8]

CCOC(=O)Cn1cccc1-c1nc(-c2ccc(OC)cc2)c(-c2ccc(OC)cc2)s1
inactive: outcome [10] | Potency [2] | Potency [3] | Potency [4] | Potency [5] | Potency [6] | Potency [7] | Potency [8]

NC(=O)C1(N2CCCCC2)CCN(CCCN2c3ccccc3CCc3ccc(Cl)cc32)CC1
active: Potency [4] 25.1 µM

Cc1ccc(C(=O)Oc2ccc(C(O)CNC(C)(C)C)cc2OC(=O)c2ccc(C)cc2)cc1 (configuration not stated)
inactive: outcome [10] | Potency [2] | Potency [4] | Potency [6] | Potency [7] | Potency [8]

CC(NCCC(c1ccccc1)c1ccccc1)c1ccccc1 (configuration not stated)
inactive: Potency [7] | Potency [8]
active: Potency [9] 11.9 µM

O=C(O)Cc1ccc(OCCNC[C@H](O)c2ccccc2)cc1
inactive: Potency [4] | Potency [5] | Potency [6] | Potency [7] | Potency [8]

CC(C)N(CCC(=O)c1ccc2ccccc2c1)Cc1ccccc1
inactive: Potency [4] | Potency [5] | Potency [6] | Potency [7] | Potency [8]

O=C(c1cc(O)c(O)c(O)c1)c1ccc(O)c(O)c1O
inactive: Potency [2] | Potency [4] | Potency [5] | Potency [6] | Potency [7] | Potency [8]

CC1CN(c2cc3c(cc2F)c(=O)c(C(=O)O)cn3-c2ccc(F)cc2F)CCN1 (configuration not stated)
inactive: Potency [4] | Potency [5] | Potency [6] | Potency [7] | activity change, negative = cytotoxicity [8] 5.19% [at 6.55 µM]
